# From PubChem BioAssay (EPA / NIEHS)
# Records with an inconclusive call do not appear. Active and inactive are the calls of the source. The calls were made as follows: active = hit-call score of the fitted dose curve at least 0.9, where 1 is the maximum; inconclusive = response in the unintended direction; inactive = score below 0.9.
# Tests used:
# [1] = ACEA_AR_agonist_AUC_viability: ACEA Biosciences xCELLigence Real-Time Cell Analysis on Androgen Receptor Agonism for Viability (AID 2283775);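 as to AC50: viability read 80 hours after compound addition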
# Procedure, shortened: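 22Rv1 cells; impedance growth kinetics; 8-pt 1:4 dilutions from 100 uM top final, ≤0.5% DMSO; n = 2; 80 h read; AUC viability, loss-of-signal vs DMSO.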
# [2] = ACEA_AR_antagonist_AUC_viability: ACEA Biosciences xCELLigence Real-Time Cell Analysis on Androgen Receptor Antagonism for Viability (AID 2283776);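 also: 22Rv1 human prostate cancer cells growing on impedance electrode plates; area under impedance growth curve at 80 h after dosing as viability; hits lower the growth signal relative to DMSO meaning cytotoxicity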
# Procedure, shortened: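 Real-time electrical impedance tracks 22Rv1 proliferation after continuous compound exposure (top 100 uM final, 1:4 steps, 8 concentrations). The 80 h area-under-curve serves as the cytotoxicity readout relative to DMSO.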
# [3] = biological target: Luciferin 4-monooxygenase (Photinus pyralis) (UniProt P08659); experiment: CCTE_Simmons_QuantiLum_inhib_2: CCTE's Firefly Luciferase Inhibition Assay, Simmons Lab (AID 2283767);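 also: potency for inhibitors that lower luciferase luminescence relative to DMSO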
# Sequence of Luciferin 4-monooxygenase (Photinus pyralis) (P08659 whole entry, looked up): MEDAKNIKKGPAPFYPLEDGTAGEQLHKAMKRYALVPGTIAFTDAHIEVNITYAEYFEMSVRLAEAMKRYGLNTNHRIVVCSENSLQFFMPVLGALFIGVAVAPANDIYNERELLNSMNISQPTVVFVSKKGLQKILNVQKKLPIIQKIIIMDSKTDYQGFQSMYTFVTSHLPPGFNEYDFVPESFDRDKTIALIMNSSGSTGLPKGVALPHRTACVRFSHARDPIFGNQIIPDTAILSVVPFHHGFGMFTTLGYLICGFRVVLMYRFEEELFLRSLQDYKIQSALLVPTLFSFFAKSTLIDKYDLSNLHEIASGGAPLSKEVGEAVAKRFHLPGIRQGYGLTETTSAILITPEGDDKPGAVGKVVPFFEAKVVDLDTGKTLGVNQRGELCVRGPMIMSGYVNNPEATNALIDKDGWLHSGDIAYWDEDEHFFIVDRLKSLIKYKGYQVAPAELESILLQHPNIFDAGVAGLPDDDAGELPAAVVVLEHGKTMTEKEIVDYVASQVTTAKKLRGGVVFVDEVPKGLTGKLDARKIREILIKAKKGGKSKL
# Procedure, shortened: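 First, 5 ng purified luciferase in phosphate buffer with BSA is dispensed per well. Next, test chemicals (5 nM to 87.5 uM final, 0.5% DMSO) are added and incubated 30 min at 37C in darkness. Finally, luciferin reagent is injected and luminescence read kinetically.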
smiles,measurement,setting,value
BrCc1cccc(Oc2ccccc2)c1,outcome,[1],inactive
same,outcome,[2],inactive
c1ccc(Oc2ccccc2)cc1,outcome,[1],inactive
O=Cc1ccccc1S(=O)(=O)O,AC50,[1],1.24 µM (active)
same,outcome,[2],inactive
CCCCC1CCC(O)CC1 (centres undefined),outcome,[1],inactive
same,outcome,[2],inactive
COS(=O)(=O)O,outcome,[1],inactive
same,outcome,[2],inactive
CC(=O)O[C@@H]1CC2CCC1(C)C2(C)C (some centres undefined),outcome,[1],inactive
same,outcome,[2],inactive
O=CCc1ccccc1,outcome,[1],inactive
CCCCCCCCCCCCN1CCCCCC1=O,outcome,[1],inactive
CC1(C)C(=O)N(Cl)C(=O)N1Br,outcome,[1],inactive
CS(C)=O,outcome,[1],inactive
same,outcome,[2],inactive
CCC(=O)O[C@@H]1C[C@H]2CC[C@]1(C)C2(C)C,outcome,[1],inactive
Nc1ccccc1[N+](=O)[O-],outcome,[1],inactive
OCc1cccc(Oc2ccccc2)c1,outcome,[1],inactive
same,outcome,[2],inactive
Nc1ccc2cc(S(=O)(=O)O)cc(O)c2c1N=Nc1ccccc1C(F)(F)F,AC50,[3],51.7 µM (active)
same,outcome,[2],inactive
CN1C(=O)c2ccccc2C1=O,outcome,[1],inactive
same,outcome,[2],inactive
O=C1NC2NC(=O)NC2N1 (centres undefined),outcome,[1],inactive
same,outcome,[2],inactive
CCCCCCC(C)(C)S,outcome,[1],inactive
CCCCCCCCCC(=O)OC,outcome,[1],inactive
COCCOCCOCCO,outcome,[1],inactive
CCCCCCCCSCCO,outcome,[1],inactive
same,outcome,[2],inactive
CCCC(C)=O,outcome,[1],inactive
same,outcome,[2],inactive
CCCCCCC(=O)c1ccccc1,outcome,[1],inactive
C#CC(C)(O)CC(C)C (centres undefined),outcome,[1],inactive
same,outcome,[2],inactive
O=P(O)(O)O,outcome,[1],inactive
same,AC50,[2],8.69 µM (active)
C=Cc1ccc(C)cc1,outcome,[1],inactive
